Compound activity (PubChem BioAssay)
This is a sample that favours compounds with a hit; in the whole collection about 0.86% have one here.
APE1 inh: blocks human APE1 abasic DNA cleavage; P27695; recombinant APE1, TAMRA/BHQ-2 abasic DNA cleavage fluorescence; Potency, µM (top dose mostly 65.8 µM), most hits filed as inhibitors; 0.35% of 350,000 active; AID 2517; further: nearly all actives have a fitted effect of over 55% in size
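Enzyme (0.75 nM final) and test compound are incubated 15 min at room temperature before adding 50 nM quenched THF abasic-site duplex. Cleavage dequenches TAMRA, followed at 525/598 nm over three reads one minute apart.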
GLS inh: glutaminase GLS (human) inhibition; GLS enzymatic activity, qHTS titration; Potency, µM (doses to about 45.5 µM), most hits filed as inhibitors; 0.21% of 410,000 active
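Read-out is an Amplex red fluorescence increase coupled through glutamate oxidase and HRP, measured before and after 30 min room-temperature incubation. hKGA is in 45 mM KH2PO4 (pH 8.2) with 0.02% Tween-20; glutamine added as 1mM solution.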
PGK inhibitor: T. brucei PGK inhibition | AID 602233 | Potency, µM (titrated, usually from 57.5 µM), usual class: inhibitors | PGK/GAPDH coupled, Kinase-Glo luminescence, 60 min | P07378 | 0.043% of 380,000 active; further: nearly all actives have a fitted effect of over 60% in size
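Recombinant glycosomal PGK reaction used 1,3-bisphosphoglycerate generated in-well by GAPDH (100nM final) in 100mM TEA pH 7.6, 5mM MgCl2, 0.01% Tween-20. After 60 minutes at room temperature, ATP was read by Kinase-Glo Plus luminescence end-point.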
RECQ1 inh: RECQ1 (human) helicase inhibition; P46063; RECQ1 DNA unwinding, red fluorescence kinetic read; Potency, µM (titrated, usually from 57.3 µM), most hits filed as inhibitors; 0.54% of 240,000 active; AID 2549; further: nearly all actives have a fitted effect of over 30% in size
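50 nM RECQ1T1 preincubated 15 min with compound in Tris pH 8.0 buffer with MgCl2, DTT, Tween-20 and 2.5 ug/ml poly(dI-dC); started with 200 nM TAMRA/BHQ-2 forked duplex and 2 mM ATP. Unwinding read as fluorescence (525/598 nm), two reads 2 h apart.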
BLM inh: inhibitors of human Bloom syndrome helicase BLM; P54132; recombinant BLM DNA unwinding, fluorescence dequenching; Potency, µM (series often up to 56.1 µM), most hits filed as inhibitors; 0.2% of 350,000 active; AID 2528; further: nearly all actives have a fitted effect of over 35% in size
Target sequence (P54132 whole entry, looked up): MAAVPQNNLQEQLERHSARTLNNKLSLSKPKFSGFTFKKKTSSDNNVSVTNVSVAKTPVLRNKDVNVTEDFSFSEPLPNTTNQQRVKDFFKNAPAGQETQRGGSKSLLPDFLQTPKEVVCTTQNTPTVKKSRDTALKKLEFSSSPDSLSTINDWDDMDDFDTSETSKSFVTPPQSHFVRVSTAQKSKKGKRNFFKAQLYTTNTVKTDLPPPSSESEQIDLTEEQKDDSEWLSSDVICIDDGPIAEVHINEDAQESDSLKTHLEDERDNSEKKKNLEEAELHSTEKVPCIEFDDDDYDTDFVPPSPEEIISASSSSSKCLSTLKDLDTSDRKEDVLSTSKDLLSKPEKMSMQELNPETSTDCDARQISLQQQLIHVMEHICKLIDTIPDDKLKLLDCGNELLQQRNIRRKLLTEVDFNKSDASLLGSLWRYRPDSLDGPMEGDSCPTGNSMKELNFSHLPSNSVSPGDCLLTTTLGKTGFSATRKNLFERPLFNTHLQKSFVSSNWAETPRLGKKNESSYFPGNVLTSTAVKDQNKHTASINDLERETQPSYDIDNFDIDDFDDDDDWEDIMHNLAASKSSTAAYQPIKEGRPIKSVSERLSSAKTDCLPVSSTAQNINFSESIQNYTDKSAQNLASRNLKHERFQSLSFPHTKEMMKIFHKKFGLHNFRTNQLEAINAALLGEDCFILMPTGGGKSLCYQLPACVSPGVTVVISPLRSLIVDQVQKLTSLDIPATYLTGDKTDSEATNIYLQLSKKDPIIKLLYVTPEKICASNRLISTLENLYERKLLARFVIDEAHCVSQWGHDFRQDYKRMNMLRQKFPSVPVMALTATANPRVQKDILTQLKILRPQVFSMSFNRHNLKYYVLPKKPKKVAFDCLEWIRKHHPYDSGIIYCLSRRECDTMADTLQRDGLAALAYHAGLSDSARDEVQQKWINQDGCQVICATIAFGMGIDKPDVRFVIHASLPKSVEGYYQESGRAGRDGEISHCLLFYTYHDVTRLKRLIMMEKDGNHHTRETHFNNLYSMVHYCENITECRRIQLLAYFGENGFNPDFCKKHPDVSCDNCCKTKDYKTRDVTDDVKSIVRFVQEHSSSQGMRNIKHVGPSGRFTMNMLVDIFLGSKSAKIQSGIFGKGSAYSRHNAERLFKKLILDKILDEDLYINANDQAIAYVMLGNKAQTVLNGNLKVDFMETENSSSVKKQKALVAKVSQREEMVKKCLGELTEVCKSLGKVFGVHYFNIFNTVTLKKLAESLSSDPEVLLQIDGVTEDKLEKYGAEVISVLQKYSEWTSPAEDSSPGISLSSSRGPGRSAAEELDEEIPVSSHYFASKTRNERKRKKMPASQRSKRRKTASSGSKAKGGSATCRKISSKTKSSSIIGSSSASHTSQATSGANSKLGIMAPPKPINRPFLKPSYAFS
FEN1 inh-1: blocks human flap endonuclease 1; Recombinant FEN1 flap cleavage, fluorescence, 15 min; Potency, µM (highest dose often 114 µM), usual class: inhibitors; AID 588795; 0.35% of 390,000 active; P39748; further: nearly all actives have a fitted effect of over 65% in size
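Recombinant FEN1 (10 nM) was preincubated with pin-transferred compounds for 15 min at room temperature, then flap DNA substrate (50 nM final) was added. Plates were read at 0 and 15 min, and normalized concentration–response data were fitted to a four-parameter Hill equation.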
FEN1 inh-2: confirmation of human FEN1 inhibitors. 79% of 880 active. shares compounds with FEN1 inh-1. FEN1 flap cleavage, TAMRA/BHQ2 fluorogenic DNA substrate. Potency, µM, most hits filed as inhibitors; further: nearly all actives have a fitted effect of over 60% in size
A number is an active result; 0 = inactive; ? = inconclusive; - = not tested or not shown. The call rests on the fitted dose curve; in most records, active means well fitted curve in the direction sought with a large enough effect; inconclusive means small, poorly fitted or top-dose-only effect, or another doubt; inactive means no such curve, though single readings can be large; an effect the other way counts as inactive or inconclusive.

SMILES	APE1 inh	GLS inh	PGK inhibitor	RECQ1 inh	BLM inh	FEN1 inh-1	FEN1 inh-2
Cc1nc(N=C(N)N)nc2ccccc12	0	0	0	0	0	?	48
COc1ccc(CC(=O)n2[nH]c(=O)c3ccccc3c2=O)cc1OC	0	0	0	0	0	0	-
Cc1ccc(C(=O)OC(C)C(=O)NC2CCCCC2C)s1 (stereo unspecified)	0	0	0	-	-	0	-
Cc1cc2[nH]c3c4ccccc4nc(C)c3c2cc1C	-	0	0	-	-	?	6.75
CCN(CC)CCOc1ccc2c(c1)C(=NO)c1cc(OCCN(CC)CC)ccc1-2	0	0	0	0	0	12.6µM	8.49
Cc1cccc(N=C2NC(=O)/C(=C/C=C/c3ccco3)S2)c1C	?	0	?	0	?	44.7µM	75.7
COc1cccc(Oc2nc3c(c(=O)n(Cc4ccccc4Cl)c(=O)n3C)n2C)c1	-	0	0	-	0	0	-
O=S(=O)(c1cccc(Cl)c1)N1CCN(c2nc(-c3ccccc3)nc3ccccc23)CC1	-	-	-	-	-	0	-
Nc1nccnc1C(=O)OCC(=O)Nc1ccc2[nH]c(=O)[nH]c2c1	0	0	0	-	-	?	?
CCc1ccc(C(=O)c2cn(CC(=O)Nc3ccc4c(c3)OCO4)c3ccc(OC)cc3c2=O)cc1	-	0	0	-	14.1µM	31.6µM	67.5
CCOC(=O)C1CCN(C(=O)COC(=O)c2ccc([N+](=O)[O-])o2)CC1	0	0	0	-	-	?	11
N=C1/C(=C/c2ccc(-c3cccc(C(=O)O)c3)o2)C(=O)N=C2SC(CC(=O)N3CCOCC3)=NN12	?	?	?	-	0	35µM	67
CCc1ccc(-n2c(SCC(=O)N3CCC(C(=O)O)CC3)nnc2-c2ccncc2)cc1	0	0	0	0	0	0	-
O=S(=O)(O)c1c(NS(=O)(=O)c2ccccc2)ccc2ccccc12	-	-	-	-	-	0	-
CC1=NN2C(=N)/C(=C\c3cc(C)n(-c4ccccc4)c3C)C(=O)N=C2S1	0	0	0	0	0	0	-
Cn1c(NCCCN2CCOCC2)nc2c1c(=O)n(Cc1ccc(Cl)c(Cl)c1)c(=O)n2C	0	0	0	0	0	0	-
O=C(C[n+]1cccc(Br)c1)c1ccc(I)cc1	-	-	-	-	-	0	-
Cc1cc2c(=Cc3ccc(N(C)C)cc3)c3ccccc3n2[n+]1C	-	0	0	-	-	14.1µM	26.9
O=C(c1ccc2c(=O)n(CCc3ccccc3)c(=O)[nH]c2c1)N1CCN(c2ccccc2)CC1	0	0	0	-	0	0	-
N#CC(C#N)=C1C=C2C=C(N3CCCCCC3)CCC2CC1 (stereo unspecified)	?	0	-	28.2µM	12.6µM	?	67.5
COc1cc(/C=C/C=C2/CC/C(=C/C=C/c3ccc(O)c(OC)c3)C2=O)ccc1O	-	?	?	-	-	39.8µM	42.6
O=[N+]([O-])c1cc2ccccc2c(O)c1O	-	?	?	-	-	-	15
O=C(c1ccc2c(=O)n(CCc3ccccc3)c(=O)[nH]c2c1)N1CCN(c2ccc(Cl)cc2)CC1	-	0	0	-	0	0	-
Cc1ccc(-n2c(O)c(C=Nc3ccccc3-c3n[nH]c(=S)[nH]c3=O)c3ccccc3c2=O)cc1C	0	0	0	0	?	50.1µM	67.5
COc1ccc(C(=O)c2cn(CC(=O)Nc3cc(OC)cc(OC)c3)c3ccc(OC)cc3c2=O)cc1	0	0	0	-	0	?	?
SMILES	APE1 inh	GLS inh	PGK inhibitor	RECQ1 inh	BLM inh	FEN1 inh-1	FEN1 inh-2
Cc1c(O)ccc2c1OC(C)(C)CC2	-	-	-	-	-	0	-
CCOC(=O)c1cnc2c(ccc3ccccc32)c1NCCCN(C)C	0	0	0	-	0	50.1µM	37.9
COc1ccc(-c2nn(C)c3sc(C(=O)Nc4cc(OC)c(OC)c(OC)c4)cc23)cc1OC	-	0	0	-	20µM	10µM	7.57
O=c1c2ccccc2nc2sc(Nc3cccc(N4CCNCC4)c3)nn12	-	-	-	-	-	-	33.8
CC1CCCC(C)N1C(=O)COC(=O)c1ccc([N+](=O)[O-])o1 (stereo unspecified)	0	0	0	-	-	?	15
C/C(=N/NC(=O)c1ccco1)c1cccc(NC(=O)c2ccc(C)o2)c1	0	0	0	0	0	0	-
CCOC(=O)C1=C(C)N=c2s/c(=C/c3ccc(OCC(=O)O)cc3)c(=O)n2C1c1ccc(F)cc1 (stereo unspecified)	0	0	0	-	0	?	85
O=C(O)CCN1C(=O)/C(=C/c2ccc(-c3nc4ccccc4s3)o2)SC1=S	0	?	0	0	0	0	-
COc1ccccc1-[n+]1c(C)cc(/C=C2\Sc3ccccc3N2C)cc1C	0	0	0	0	0	?	37.9
CC(=O)c1ccc(NC(=O)CSc2nccn2C2CCCC2)cc1	-	0	0	-	0	0	-
NS(=O)(=O)c1ccc(N=Nc2c[nH]c(=O)c(O)c2)cc1	?	0	?	0	0	?	?
CCn1cc(C(=O)O)c(=O)c2cc(F)c(N/N=C/c3ccccc3[N+](=O)[O-])cc21	0	0	0	0	0	0	7.6
O=C(NCC(O)CO)c1c(I)c(C(=O)NCC(O)CO)c(I)c(N(CCO)C(=O)CO)c1I (stereo unspecified)	0	-	-	-	-	-	-
Cc1cccc(C(=O)O/N=C(\N)c2cccc([N+](=O)[O-])c2)c1	0	0	0	0	0	0	-
O=[N+]([O-])c1ccc(-c2cnc(SC(c3ccccc3)c3ccccc3)[nH]2)cc1	0	0	0	0	0	0	-
COc1ccc(N)c2c1C(=O)c1ccccc1C2=O	?	0	0	0	0	?	76
c1ccc2c(N3CCOCC3)c3c(nc2c1)CCC3	0	0	0	-	0	0	-
O=C1C=C(O)c2c(O)cc(O)c(O)c2C1=O	-	?	?	-	-	3.5µM	21
Nc1ccc2nc(-c3cccc(-c4nc5ccc(N)cc5[nH]4)c3)[nH]c2c1	0	0	0	-	?	?	37.9
NC1CCN(c2c(F)cc3c(=O)c(C(=O)O)cn(C4CC4)c3c2Cl)C1 (stereo unspecified)	0	0	0	0	0	31.6µM	?
Cc1ccnc2ccc(N)cc12	-	-	-	-	-	0	-
CC1CCN(CCCNC(=O)c2cc3c(Cl)nc4ccccc4c3s2)CC1	0	0	-	0	0	?	?
Cc1ccc(CSc2nc3c(c(=O)[nH]2)C(c2cccc(F)c2F)CC(=O)N3)cc1 (stereo unspecified)	-	0	0	-	0	0	-
CCN(CC)S(=O)(=O)c1ccc(NS(=O)(=O)c2ccc(F)cc2)cc1	0	0	0	0	0	0	-
CCn1nc(C)c2c(-c3ccccc3)cc(=O)n(C(C)C(=O)NCCc3ccc(Cl)cc3)c21 (stereo unspecified)	-	0	0	-	0	0	-
